Structures are written as SMILES. Hit rate of the full screen: of about 5,900 compounds, about 100 (1.7%) were called active. The sample as a whole holds a higher share of actives than the screen did. Values without a mark were called inactive.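 Rule for the calls: active = binding response below 72% of control, or above a set upper limit, though filed actives all read lower; inactive = the rest.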

In PubChem BioAssay AID1894 (NMMLSC, 2009) one finds binding response (% of control) data, which are given here for 24 molecules.

In this assay the target is Mitogen-activated protein kinase kinase kinase 3 (Homo sapiens) (UniProt Q99759). The experiment in a line: MEKK3 wild-type PB1 binding to MEK5, inhibitors, confirmation, biochemical, bead multiplex flow cytometry, single concentration, wildtype (AID 1894).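 Note: 100% = DMSO only wells and 0% = binding blocked by excess unlabeled MEK5; lower values mean stronger disruption of MEK5 binding to MEKK3.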 The following applies: Alexa488-MEK5 binding to MEKK3, at 10 µM, hits give low values.
Sequence of Mitogen-activated protein kinase kinase kinase 3 (Homo sapiens) (Q99759 whole entry, looked up): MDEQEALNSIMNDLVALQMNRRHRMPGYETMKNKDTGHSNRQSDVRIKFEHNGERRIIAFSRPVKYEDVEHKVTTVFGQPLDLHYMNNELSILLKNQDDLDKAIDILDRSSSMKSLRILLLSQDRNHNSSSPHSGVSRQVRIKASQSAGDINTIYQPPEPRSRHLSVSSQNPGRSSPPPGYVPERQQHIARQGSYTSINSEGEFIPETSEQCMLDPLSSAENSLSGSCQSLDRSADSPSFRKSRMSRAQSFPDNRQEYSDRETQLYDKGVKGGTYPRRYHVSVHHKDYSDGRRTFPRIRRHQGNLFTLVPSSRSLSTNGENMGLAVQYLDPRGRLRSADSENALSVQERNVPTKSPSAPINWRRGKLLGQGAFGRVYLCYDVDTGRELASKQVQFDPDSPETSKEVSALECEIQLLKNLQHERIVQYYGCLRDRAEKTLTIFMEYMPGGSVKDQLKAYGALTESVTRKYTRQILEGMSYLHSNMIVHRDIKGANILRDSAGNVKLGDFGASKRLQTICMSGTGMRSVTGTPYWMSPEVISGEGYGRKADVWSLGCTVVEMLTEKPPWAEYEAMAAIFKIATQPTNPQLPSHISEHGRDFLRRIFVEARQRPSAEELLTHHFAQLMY
As for `O=C(O)C1CCN(c2ccc([N+](=O)[O-])cc2[N+](=O)[O-])CC1`, the binding response (% of control) was 102%. As for `O=C(NCCCN1CCCCCC1)c1ccc(N2CCCC2=O)cc1`, the figure is 110%; as for `C/C=C/c1ccc(OCCCCN2CCC(C)CC2)c(OC)c1`, 103%; as for `Cc1ccccc1C(=O)NNC(=O)CN1C(=O)c2ccccc2C1=O`, 93%.

Take `C[C@H]1CCC(=O)N([C@H](CSc2ccccc2)Cc2ccccc2)CC1`: the binding response (% of control) is 108%. As for `CN(C)c1ccc(/C=C2\NC(=S)N(Cc3ccccc3)C2=O)cc1`, the binding response (% of control) was 99%.

As to `O=C(c1ccc(Br)o1)N(c1ccccn1)C1CCCCC1`, the binding response (% of control) was 98%. For the molecule `CCN1CCN(c2ccc(S(=O)(=O)N3CCCCC3)cc2NC(=O)Cc2c(Cl)cccc2Cl)CC1`, the binding response (% of control) is 104%. Consider `CSCC[C@H](NC(=O)CCCn1nnc2ccccc2c1=O)C(=O)O`, for which the binding response (% of control) is 102%. Take `O=C(Nc1ccn(Cc2ccccc2)n1)c1cccc(F)c1`: the binding response (% of control) was 100%. Consider `O=c1c(/C=N/O)coc2ccc(Cl)cc12`, for which the binding response (% of control) was 101%. Then `O=C(Nc1cccnc1)c1cc(Cl)ccc1Cl`, with 106%; and `Cc1cc(C)nc(-n2ncc3c2CC(c2ccc(C(C)C)cc2)CC3=O)n1` (centres undefined), with 99%; and `COc1cccc(C2CC(c3ccccc3)=NN2S(=O)(=O)c2ccccc2)c1OC` (centres undefined), with 100%. As for `O=c1[nH]c(=S)[nH]c2[nH]c(=S)[nH]c12`, the figure is 100%. Then `CNC(=O)/C(=C\C=C\c1ccccc1)NC(=O)c1ccc([N+](=O)[O-])cc1`, with 107%; and `Cc1cc2cc(CNC(=O)c3cccs3)ccc2[nH]1`, with 77%.

Take `CCN(CC)C(=O)CC(c1ccc2c(c1)OCO2)c1c(OC)cc(OC)c2c(-c3ccccc3)cc(=O)oc12` (centres undefined): the binding response (% of control) is 103%.

`O=C(c1ccco1)N1CCN(c2cccc(Cl)c2)CC1`: the binding response (% of control) is 100%. As for `COc1cc2c(cc1OC)CN(C(=O)c1ccc(S(=O)(=O)N3CCCCCC3)cc1)CC2`, the binding response (% of control) was 100%.

For the molecule `O=C(O)c1cc(Cl)c(Cl)cc1C(=O)Nc1cccc2ncccc12`, the binding response (% of control) is 102%. For `O=C(O)CCCC(=O)Nc1ccc(Oc2cccc(C(F)(F)F)c2)nc1`, the binding response (% of control) is 105%. As for `CCOc1ccc(S(=O)(=O)NCCCn2ccnc2)cc1NC(C)=O`, the figure is 97%. `C=CCn1c(=S)sc2c(=O)[nH]c(C)nc21`: the binding response (% of control) is 107%.
